Experimental data from PubChem BioAssay (Tox21).
Values without a mark were called inactive. Records with an inconclusive call do not appear. A call without a number means that no potency is given here. Calls of active or inactive are those of the source. Unless noted, the call rests on the fitted dose curve; in most records, active means well fitted curve in the direction sought with a large enough effect in the repeat runs; inconclusive means weak or mixed curves; inactive means no such curve, though single readings can be large; an effect the other way counts as inactive or inconclusive.

How the values were obtained:
[1] = qHTS assay to identify small molecule antagonists of the glucocorticoid receptor (GR) signaling pathway - cell viability counter screen (AID 720693); further: nearly all actives have a fitted effect of over 55% in size
[2] = qHTS assay for identifying genotoxic compounds that show differential cytotoxicity against isogenic chicken DT40 cell lines with known DNA damage response pathways - Rev3 mutant cell line (AID 743014); further: nearly all actives have a fitted effect of over 55% in size; further: potency means the concentration at half of the fitted maximal effect
[3] = qHTS assay for identifying genotoxic compounds that show differential cytotoxicity against isogenic chicken DT40 cell lines with known DNA damage response pathways - Rad54/Ku70 mutant cell line (AID 743015); further: nearly all actives have a fitted effect of over 60% in size; further: potency means the concentration at half of the fitted maximal effect
[4] = qHTS assay to identify small molecule antagonists of the androgen receptor (AR) signaling pathway using the MDA cell line - cell viability counter screen (AID 743041; further: nearly all actives have a fitted effect of over 45% in size)
Method in brief: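 Cells were plated at 3,000 per well and left 5 h. Compounds in DMSO were then pinned in, followed by R1881. After 16 h at 37C, CellTiter-Fluor fluorescence gave viability.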

[5] = qHTS assay to identify small molecule antagonists of the thyroid receptor (TR) signaling pathway - cell viability counter screen (AID 743064); further: nearly all actives have a fitted effect of over 50% in size
Method in brief: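 In-well cytotoxicity read by CellTiter-Fluor (30 min, 37 C) following 23.5 h exposure of GH3 cells bearing a TRE-luciferase sensor. Compounds were added alongside 1 nM (final) T3 to drive TR transactivation.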

[6] = qHTS assay to identify small molecule antagonists of the thyroid receptor (TR) signaling pathway (AID 743065); further: series mostly up to about 70 µM; nearly all actives have a fitted effect of over 55% in size
Method in brief: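 Antagonism measured as loss of luciferase signal in GH3 cells stably carrying a TRE-luciferase reporter, co-treated with compound and T3 (1 nM final) for 23.5 h at 37 C. Viability was read in the same well by CellTiter-Fluor.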

[7] = test system: thyroid hormone receptor (rat, GH3 cells); experiment: qHTS assay to identify small molecule agonists of the thyroid receptor (TR) signaling pathway (AID 743066; calls by dose curve; further: potency means the concentration at half of the fitted maximal effect)
[8] = qHTS assay to identify small molecule antagonists of the estrogen receptor alpha (ER-alpha) signaling pathway - cell viability counter screen (AID 743074; calls by dose curve;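 further: HEK293 cells carrying ER-alpha-UAS-bla reporter stimulated with 17beta-estradiol; nearly all actives have a fitted effect of over 45% in size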)
[9] = qHTS assay to identify small molecule antagonists of the estrogen receptor alpha (ER-alpha) signaling pathway using the BG1 cell line - cell viability counter screen (AID 743081);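 further: compound given together with 17beta-estradiol as the ER stimulus; series mostly up to about 70 µM; nearly all actives have a fitted effect of over 45% in size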
[10] = target: Aromatase (Homo sapiens) (UniProt P11511); experiment: qHTS assay to identify aromatase inhibitors (AID 743083); further: series mostly up to about 70 µM; nearly all actives have a fitted effect of over 55% in size
[11] = qHTS assay to identify small molecule antagonists of the androgen receptor (AR) signaling pathway - cell viability counter screen (AID 743033; further: nearly all actives have a fitted effect of over 45% in size)
[12] = target: Estrogen receptor (Homo sapiens) (UniProt P03372); experiment: qHTS assay to identify small molecule agonists of the estrogen receptor alpha (ER-alpha) signaling pathway (AID 743075; calls by dose curve;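 further: HEK293 GripTite cells with ER-alpha and UAS-driven beta-lactamase reporter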)
[13] = target: Estrogen receptor (Homo sapiens) (UniProt P03372); experiment: qHTS assay to identify small molecule agonists of the estrogen receptor alpha (ER-alpha) signaling pathway using the BG1 cell line (AID 743079); further: nearly all actives have a fitted effect of over 20% in size; further: potency means the concentration at half of the fitted maximal effect
[14] = qHTS assay to identify small molecule antagonists of the estrogen receptor alpha (ER-alpha) signaling pathway using the BG1 cell line (AID 743080; calls by dose curve;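 further: BG1 cells stimulated with 17beta-estradiol alongside compound; series mostly up to about 70 µM; nearly all actives have a fitted effect of over 25% in size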)
Method in brief: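 BG1-Luc-4E2 cells (endogenous full-length ER-alpha, stable 4×ERE-luciferase) were starved 5 days in phenol-red-free medium with 10% charcoal-stripped FBS, plated 24 h, then given compound plus 17beta-estradiol for 21.5 h at 37 C; ONE-Glo luminescence read after 30 min.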

[15] = target: Androgen receptor (Homo sapiens) (UniProt P10275); experiment: qHTS assay to identify small molecule antagonists of the androgen receptor (AR) signaling pathway (AID 743035; active means well fitted inhibition curve with a large enough effect in the signal ratio in the repeat runs, not every such curve was filed as active; the % refers to the signal ratio)
Method in brief: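 Using qHTS, AR-UAS-bla GripTite HEK293 cells received compound, then R1881, and were cultured 16 h at 37C/5% CO2 before a 2 h room-temperature LiveBLAzer B/G FRET substrate step and fluorescence measurement.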

[16] = target: Androgen receptor (Homo sapiens) (UniProt P10275); experiment: qHTS assay to identify small molecule agonists of the androgen receptor (AR) signaling pathway using the MDA cell line (AID 743040; further: nearly all actives have a fitted effect of over 20% in size)
Method in brief: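 Cells plated, 5 h at 37C/0% CO2; compound or DMSO pinned; 16 h at 37C; ONE-Glo added; luminescence measured after 30 min at room temperature. Reporter line: MDA-kb2 with MMTV-luciferase responsive to AR and GR.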

[17] = target: Androgen receptor (Homo sapiens) (UniProt P10275); experiment: qHTS assay to identify small molecule antagonists of the androgen receptor (AR) signaling pathway using the MDA cell line (AID 743042; further: nearly all actives have a fitted effect of over 55% in size)
Method in brief: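 Antagonist mode: compounds plus R1881 agonist added to MDA-kb2 AR-luc cells, incubated 16 h at 37C. Luciferase reporter luminescence quantified, with multiplexed CellTiter-Fluor readout for cell viability.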

[18] = target: Estrogen receptor (Homo sapiens) (UniProt P03372); experiment: qHTS assay to identify small molecule antagonists of the estrogen receptor alpha (ER-alpha) signaling pathway (AID 743069; active means well fitted curve in the direction sought with a large enough effect in the signal ratio in the repeat runs, not every such curve was filed as active; the % refers to the signal ratio)
Method in brief: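 ER-alpha-UAS-bla GripTite HEK293 line; 2% charcoal-stripped FBS overnight; plated, 4 hr 37C/5% CO2; cpd in DMSO + 17beta-estradiol, 18 hr 37C; LiveBLAzer B/G FRET substrate 2 hr RT; fluorescence intensity.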

[19] = target: Androgen receptor (Homo sapiens) (UniProt P10275); experiment: qHTS assay to identify small molecule agonists of the androgen receptor (AR) signaling pathway (AID 743036; active means well fitted activation curve with a large enough effect in the signal ratio in the repeat runs, with a control signal flat, not every such curve was filed as active; the % refers to the signal ratio)
Method in brief: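 Activation was read as beta-lactamase FRET signal from LiveBLAzer B/G substrate, added for 2 h at room temperature. Before that, GeneBLAzer AR-UAS-bla GripTite (HEK293) cells had 16 h compound exposure at 37C.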

Chain of Aromatase (Homo sapiens) (P11511 whole entry, looked up): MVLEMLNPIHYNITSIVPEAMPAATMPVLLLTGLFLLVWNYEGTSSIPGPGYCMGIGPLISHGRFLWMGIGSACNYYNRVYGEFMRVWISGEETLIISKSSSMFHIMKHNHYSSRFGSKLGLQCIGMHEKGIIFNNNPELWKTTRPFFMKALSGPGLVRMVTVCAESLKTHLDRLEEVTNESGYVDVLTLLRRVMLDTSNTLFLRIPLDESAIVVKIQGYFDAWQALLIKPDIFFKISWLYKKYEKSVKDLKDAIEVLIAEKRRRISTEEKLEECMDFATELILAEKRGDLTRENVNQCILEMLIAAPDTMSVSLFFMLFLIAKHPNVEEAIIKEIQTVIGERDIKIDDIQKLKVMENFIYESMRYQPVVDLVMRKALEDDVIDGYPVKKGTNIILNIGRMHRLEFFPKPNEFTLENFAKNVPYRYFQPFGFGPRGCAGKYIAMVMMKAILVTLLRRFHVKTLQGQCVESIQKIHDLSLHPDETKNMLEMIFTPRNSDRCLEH
Chain of Androgen receptor (Homo sapiens) (P10275 whole entry, looked up): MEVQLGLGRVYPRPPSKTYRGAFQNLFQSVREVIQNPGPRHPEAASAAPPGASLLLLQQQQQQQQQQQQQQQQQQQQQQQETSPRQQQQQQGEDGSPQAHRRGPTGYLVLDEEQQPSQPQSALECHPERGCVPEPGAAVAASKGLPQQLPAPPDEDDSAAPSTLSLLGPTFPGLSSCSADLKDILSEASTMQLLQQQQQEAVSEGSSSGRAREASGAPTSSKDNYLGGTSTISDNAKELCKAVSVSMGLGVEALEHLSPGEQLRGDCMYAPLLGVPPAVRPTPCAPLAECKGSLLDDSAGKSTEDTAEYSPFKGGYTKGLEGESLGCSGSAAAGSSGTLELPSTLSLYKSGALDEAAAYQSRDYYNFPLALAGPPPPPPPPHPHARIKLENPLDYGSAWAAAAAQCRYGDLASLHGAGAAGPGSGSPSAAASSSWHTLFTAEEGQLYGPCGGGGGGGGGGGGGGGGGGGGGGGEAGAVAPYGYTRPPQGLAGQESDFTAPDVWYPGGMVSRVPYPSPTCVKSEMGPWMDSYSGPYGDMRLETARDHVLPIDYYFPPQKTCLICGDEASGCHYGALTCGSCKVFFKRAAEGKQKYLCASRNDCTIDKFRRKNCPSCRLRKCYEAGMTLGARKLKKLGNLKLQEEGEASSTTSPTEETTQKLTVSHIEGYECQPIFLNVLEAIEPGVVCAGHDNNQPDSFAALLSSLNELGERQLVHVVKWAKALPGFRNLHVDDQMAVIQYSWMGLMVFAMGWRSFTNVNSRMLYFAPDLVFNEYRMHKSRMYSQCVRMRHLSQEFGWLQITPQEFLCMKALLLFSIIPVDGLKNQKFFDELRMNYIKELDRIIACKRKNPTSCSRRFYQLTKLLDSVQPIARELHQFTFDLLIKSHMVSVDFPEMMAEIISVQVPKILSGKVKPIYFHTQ
Chain of Estrogen receptor (Homo sapiens) (P03372 whole entry, looked up): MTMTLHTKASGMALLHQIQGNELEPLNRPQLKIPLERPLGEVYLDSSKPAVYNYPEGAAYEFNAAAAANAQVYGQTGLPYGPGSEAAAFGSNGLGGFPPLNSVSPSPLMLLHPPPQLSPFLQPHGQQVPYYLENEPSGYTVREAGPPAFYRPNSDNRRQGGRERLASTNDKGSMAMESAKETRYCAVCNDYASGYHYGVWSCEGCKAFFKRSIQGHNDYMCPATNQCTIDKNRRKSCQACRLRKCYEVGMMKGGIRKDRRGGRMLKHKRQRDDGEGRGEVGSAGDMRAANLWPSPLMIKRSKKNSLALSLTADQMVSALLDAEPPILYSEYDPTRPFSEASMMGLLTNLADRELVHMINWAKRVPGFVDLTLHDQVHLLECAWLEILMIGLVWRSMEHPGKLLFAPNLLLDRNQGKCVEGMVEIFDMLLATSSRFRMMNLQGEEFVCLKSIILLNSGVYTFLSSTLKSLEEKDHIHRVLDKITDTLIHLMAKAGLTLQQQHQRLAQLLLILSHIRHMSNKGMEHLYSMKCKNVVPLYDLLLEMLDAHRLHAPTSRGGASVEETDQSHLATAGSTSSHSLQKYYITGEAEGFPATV

SMILES | outcome [1] | Potency [2] | Potency [3] | outcome [4] | Potency [5] | Potency [6] | Potency [7] | Potency [8] | outcome [9] | Potency [10] | outcome [11] | Potency [12] | Potency [13] | Potency [14] | outcome [15] | outcome [16] | outcome [17] | outcome [18] | outcome [19]
COc1cc(NS(=O)(=O)c2ccc(N)cc2)ncn1 | inactive | inactive | inactive | inactive | inactive | inactive | inactive | inactive | inactive | inactive |  |  |  |  |  |  |  |  | 
CCCCCCCCOCCC#N | inactive | inactive | inactive | inactive |  | inactive | inactive | inactive | inactive |  | inactive |  |  |  |  |  |  |  | 
COc1ccc2cc(CCC(C)=O)ccc2c1 | inactive | inactive | inactive | inactive | inactive | inactive | inactive | inactive | inactive | inactive | inactive |  |  |  |  |  |  |  | 
CCN1CCN(C(=O)N[C@@H](C(=O)N[C@@H]2C(=O)N3C(C(=O)O)=C(CSc4nnnn4C)CS[C@H]23)c2ccc(O)cc2)C(=O)C1=O | inactive | inactive | inactive | inactive |  |  |  | inactive | inactive | inactive | inactive | inactive | inactive | inactive |  |  |  |  | 
CC(C)c1cc(C(C)C)cc(C(C)C)c1 | inactive | inactive | inactive | inactive | inactive |  |  | inactive | inactive | inactive | inactive | inactive | inactive | inactive |  |  |  |  | 
CC(C)(O)CCCC1=CCC(C=O)CC1 (configuration not stated) | inactive | 65.2 µM (active) |  | inactive |  |  | inactive | inactive | inactive | inactive | inactive | inactive | 58.1 µM (active) | inactive |  |  |  |  | 
CCNC(=O)C(C)OC(=O)Nc1ccccc1 (configuration not stated) | inactive | inactive |  |  |  | inactive | inactive | inactive | inactive | inactive | inactive | inactive | inactive | inactive |  |  |  |  | 
CN(C)c1cc(NC(=O)CNC(C)(C)C)c(O)c2c1C[C@H]1C[C@H]3[C@H](N(C)C)C(=O)C(C(N)=O)=C(O)[C@@]3(O)C(=O)C1=C2O | inactive |  | inactive | inactive |  | inactive | inactive | inactive | inactive | inactive | inactive | inactive | inactive | inactive | inactive | inactive | inactive | inactive | 
O=C(O)COc1ccc2ccccc2c1 | inactive | inactive |  | inactive | inactive | inactive | inactive | inactive | inactive | inactive | inactive | inactive | inactive | inactive |  |  |  | inactive | 
C=CCN(CC=C)CC=C | inactive | inactive | inactive | inactive |  | inactive | inactive |  | inactive | inactive | inactive |  |  |  |  |  |  |  | 
COC(=O)c1c(C)cc(O)c(C)c1O | inactive | 54.5 µM (active) | 61.1 µM (active) | inactive | inactive | inactive |  | inactive | inactive | inactive | inactive |  | 68.6 µM (active) | inactive |  |  |  |  | 
CC(C)(C)NCC(O)COc1cccc2c1CCC(=O)N2 (configuration not stated) | inactive | inactive |  | inactive | inactive |  |  | inactive | inactive | inactive | inactive |  |  |  | inactive | inactive | inactive |  | inactive
COC(C)(C)CC(C)=O | inactive | 54.5 µM (active) |  | inactive | inactive | inactive | inactive | inactive | inactive | inactive | inactive |  |  |  | inactive | inactive | inactive |  | inactive
CCCCCCCC(=O)N(C)C | inactive | inactive | inactive | inactive | inactive | inactive | inactive | inactive | inactive | inactive | inactive | inactive | inactive | inactive |  |  |  |  | 
C[Si](C)(C)O[Si](O)(O)O | inactive | 61.1 µM (active) |  | inactive | inactive | inactive | inactive | inactive | inactive | inactive | inactive | inactive | inactive | inactive |  |  |  | inactive | 
O=C1Nc2ccccc2C1=O | inactive | inactive | inactive | inactive | inactive | inactive | inactive | inactive | inactive | inactive | inactive |  |  |  |  |  |  |  | 
CSC(=O)c1cccc2nnsc12 | inactive | 21.7 µM (active) |  | inactive |  | inactive | inactive | inactive | inactive | inactive | inactive | inactive | inactive | inactive |  | inactive | inactive |  | inactive
C=CCCCCCCCCOC(C)=O | inactive | inactive |  | inactive | inactive | inactive | inactive | inactive | inactive | inactive | inactive | inactive | inactive | inactive |  |  |  | inactive | 
CC(=O)c1ccc2ccc3ccccc3c2c1 | inactive | 60.8 µM (active) |  | inactive |  | inactive | inactive | inactive | inactive | inactive | inactive | inactive | 8.58 µM (active) |  |  |  |  |  | 
O=Cc1ccccc1S(=O)(=O)O | inactive | inactive | inactive | inactive | inactive | inactive | 68.5 µM (active) | inactive |  | inactive | inactive |  |  |  |  |  |  |  | 
C=CCON/C(CCC)=C1\C(=O)CC(C)(C)C(C(=O)OC)=C1O | inactive | inactive | inactive | inactive | inactive | inactive | inactive | inactive | inactive | inactive | inactive |  |  |  |  |  |  |  | 
